Measurements taken from PubChem BioAssay (NCI).
Where “and” joins values, the source holds several entries; their conditions need not be identical. Equal entries are not always repeated. The panel holds about 83,000 compounds, 20% with a hit somewhere; the sample as a whole holds those more often.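 The test compound was applied at a single concentration to cells in 96-well plates for 48 hours, and percent growth was recorded.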 Unmarked numbers belong to inactive results. Calls of active or inactive are those of the source. The calls were made as follows: active = growth percent below 10; inactive = the rest.

These molecules were tested on MDA-MB-468 breast (assay: NCI-60 one-dose screen, 48 h (100 = growth as untreated, 0 = no growth, -100 = all killed)). Details: 10 µM unless noted.

SMILES | growth
C/C(=C(\c1ccc(OCCCN(C)C)cc1)c1ccc(OC(=O)Cc2ccccc2)cc1)c1ccc(Cl)cc1 | 84.1%
CN(CC(=O)N(Cc1ccc(C2CCCCC2)cc1)c1ccc(C(=O)O)cc1)S(=O)(=O)c1c(F)c(F)c(F)c(F)c1F | -86.6% (active)
COc1cc(NC(=O)COc2ccccc2)c(C(N)=O)cc1OC | 17.7%
N#Cc1ccc(C(=O)CSc2nc(Nc3ccc(S(N)(=O)=O)cc3)c3ccccc3n2)cc1 | 105%
N#Cc1c(C(F)(F)F)cc(Nc2ccc3nc(NCCN4CCCC4)oc3c2)n2c1nc1ccccc12 | 34.1%
CCO/C=N/C1=C(C#N)C(c2ccc(Cl)cc2)c2sc3c(C)cccc3c2O1 (stereo not given) | -3.01% (active)
COc1ccc(CCN2C(=O)CSC2=S)cc1OC | -2.77% (active)
CCOC(=O)n1cc(-c2nonc2-c2cn(C)c3ccc(OC)cc23)c2cc(F)ccc21 | 87.3%
CN(/C(N)=N/N=C/c1c2ccccc2cc2ccccc12)C1CCCCC1 | 4.88% (active)
Cc1ccc2ccc3ccc(C)nc3c2n1.Cc1ccc2ccc3ccc(C)nc3c2n1.Oc1c(Cl)cc(Cl)c2ccc(CN3CCCCC3)nc12.[Ru] | -80% (active)
COc1ccc(CNc2c3ccccc3nc3ccccc23)cc1 | 27.1%
O=Nc1c(-c2c(O)[nH]c3ncccc23)[nH]c2ccccc12 | 28.4%
O=C(CN1CCN(c2ccc(Cl)cc2)CC1)N1CCN(c2nnc(-c3ccc(Cl)cc3)c(-c3ccc(Cl)cc3)n2)CC1 | 87.5%
CC(=O)Nc1ccc(OC(=O)c2ccccc2O)cc1 | 117%
CCC(C(=O)[C@@H](C)[C@@H](O)[C@H](C)[C@@H]1O[C@@H]([C@@H](CC)C(=O)ONC(=O)c2ccccc2)CC[C@@H]1C)[C@H]1O[C@]2(C=CC(=O)[C@]3(CC[C@@](C)([C@H]4CC[C@](O)(CC)[C@H](C)O4)O3)O2)[C@H](C)C[C@@H]1C (stereo not given in full) | -33.2% (active)
C=C(C)[C@@H]1CC[C@]2(C(=O)NNC(=O)c3cccnc3)CC[C@]3(C)[C@H](CC[C@@H]4[C@@]5(C)CCCNC(C)(C)[C@@H]5CC[C@]43C)[C@@H]12 | 79.8%
O=C1C=CC(=O)N1c1ccccc1N1C(=O)C=CC1=O | 104%
CC1CCN(C(=S)SCC(=O)NC(=O)c2ccccc2)CC1 | 119%
NC(=S)N/N=C(\c1ccc(Cl)cc1)C1CC1 | 18.5%
Cc1cccc(Cc2cnc(NC(=O)CCCOc3ccc(Cl)cc3)s2)c1 | 3.77% (active)

SMILES | growth
O=C1C2C(C(=O)N1CC[Se][Se]CCN1C(=O)C3C(C1=O)[C@H]1C=C[C@@H]3C1)[C@H]1C=C[C@@H]2C1 (stereo not given in full) | -12.6% (active)
CCN(CC)CCCC(C)Nc1cnc(C(=O)Nc2cc(F)cc3cccnc23)cn1 (stereo not given) | 6.24% (active) and -66.3% (active)
COc1cccc(N2CCN(C3=C(Cl)C(=O)c4ncccc4C3=O)CC2)c1 | -63.6% (active)
CC/C=C\C[C@H](O)C/C=C1/C(=O)C=C[C@@H]1C/C=C\CCCC(=O)O | 28.7%
COc1ccc(C(=O)/C=C/c2cccc([N+](=O)[O-])c2)c(OC)c1 | -3.24% (active)
COc1cc2nc(-c3ccc(C(F)(F)F)cc3)cc(OCCCNCC3CCCO3)c2cc1OC (stereo not given) | 14.2%
CN1CCN(c2ccc(Nc3nc(NCCNS(=O)(=O)c4ccccc4)c4sccc4n3)cc2)CC1 | 90.5%
c1ccc(-c2nnc(Nc3nnc(-c4ccccc4)s3)s2)cc1 | 107%
COc1ccc(C2=NC(=O)NC2c2ccc(OC)cc2)cc1 (stereo not given) | 43.9%
O[C@H]1[C@H]2c3cc4c(cc3CN3CCC(=C[C@@H]1O)[C@H]23)OCO4 | 20.7%
Cn1ncc2c(C(=O)c3ccc(F)cc3)nc(C(C)(C)C)nc21 | 93.5%
COc1cc2c(cc1OC)C(=O)C(CC1CCN(C(=O)Nc3ccc(C)cc3)CC1)C2 (stereo not given) | 93.1%
Cc1c(Cl)cccc1NC(=O)c1sc2nc3c(cc2c1N)CCCC3 | 15.1%
COc1cc([C@H](C)c2ccc3ccccc3c2)cc(OC)c1OC | 47.3%
CC(CN)[C@@H]1CC[C@]2(CO)CC[C@]3(C)[C@H](CC[C@@H]4[C@@]5(C)CCC(N)C(C)(C)[C@@H]5CC[C@]43C)[C@@H]12 (stereo not given in full) | 6.19% (active)
CC/C(=C(\c1ccccc1)c1ccc(OCCN(C)C)cc1)c1ccccc1 | -13.3% (active)
Cc1cc(NC(=O)c2cccc(C(F)(F)F)c2)ccc1-n1ccc2c(NC(=O)c3ccccc3)nccc21 | 111%
O=C(Cn1cc(COc2ncnc3c2cnn3-c2ccccc2)nn1)Nc1ccccn1 | 97.7%
c1ccc2c(c1)CCN(NCCN1CCCC1)C2 | 109%
CS(=O)c1nccc(-c2c(-c3ccc(F)c(OCCc4ccccc4)c3)nc3sccn23)n1 (stereo not given) | -39.4% (active)
